Screens (PubChem BioAssay)
Shown is part of a subset that was picked to be rich in hits.
TTR transcr act = increases transthyretin transcription. SH-SY5Y TTR promoter Gaussia luciferase, luminescence; 100% = recombinant luciferase protein wells. activation, % at 16.7 µM. 1.3% of 92,000 active;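 active means activation above the mean of all tested compounds plus 3 SD, cut at about 9.5% in these data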;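 further: cells exposed to compounds for one day before reading; 0% = median of all test compound wells on the plate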
TTR inh HuH7 = decreases TTR transcription in HuH7 cells in activator counter-screen; shares compounds with TTR transcr act; HuH7 TTR promoter-Gaussia luciferase reporter, luminescence; inhibition, % at 16.7 µM; 4% of 1,100 active;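 active means average inhibition above the solvent-only control wells' mean plus 3 SD, cut at about 15% in these data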;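 further: 0% = cells with DMSO only and 100% = cells with inhibitor control FD; inhibitors lower well luminescence so higher value means more inhibition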
TTR act confirm = confirmation of human transthyretin transcription activators; activation, % at 16.7 µM; shares compounds with TTR transcr act; 1,100 tested, under 10 active; SHSY5Y TTR promoter Gaussia luciferase, luminescence; 100% = purified Lucia enzyme wells, no cells;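 active means mean activation above a set limit taken from the earlier primary screen, cut at about 11% in these data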;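 further: 0% = DMSO-treated cells and 100% = recombinant Lucia luciferase without cells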
* hit, by the source's call.

SMILES	TTR transcr act	others
Cc1cc(C)c2c(N)c(C(=O)c3ccccc3Cl)sc2n1	1
CCOCCn1c(CN2CCc3ccccc3C2)nc2c1c(=O)n(C)c(=O)n2C	13*	TTR inh HuH7=2;TTR act confirm=0
O=C(NCc1ccccc1)N1CCC(Cc2ccccc2)CC1	0
COc1ccc(C2=NS(=O)(=O)N(C)C(C(=O)Nc3ccc4c(c3)OCO4)=C2)cc1OC	-3
Cc1cccc(NS(=O)(=O)c2ccc(C(=O)NCC(c3ccco3)N3CCCCC3)cc2)c1C (stereo not given)	-3
COC(=O)[C@]12C[C@H](CC(=O)NCCc3ccccc3OC)C(=O)N(Cc3cccc4ccccc34)C1=C[C@H](C1CCCC1)O[C@@H]2C	-1
CC(C)C(=O)Nc1ccc2c(c1)Cc1cc(NC(=O)C(C)C)ccc1-2	1
COc1cc(/C(C)=N/NC(=O)Cc2c(C)[nH][nH]c2=O)ccc1O	14*	TTR inh HuH7=-5;TTR act confirm=0
Cc1ccc(S(=O)(=O)N(C)C)cc1NC(=O)c1cccs1	1
O=C(COC(=O)C1CCN(C(=O)c2ccc(Cl)cc2)CC1)c1ccco1	2
Cc1noc(C)c1COc1cccc(C(=O)OCCOc2ccc(F)cc2)c1	12*	TTR inh HuH7=-7;TTR act confirm=1
C=CC[C@@H](CC(=O)N[C@H](CO)Cc1ccccc1)C(=O)N[C@@H](COC(=O)[C@@H](CC=C)Cc1ccc(F)cc1)Cc1ccccc1	4
O=C(c1cc(-c2ccccc2)nn1CC1CC(c2cccnc2)=NO1)N1CCOCC1 (stereo not given)	2
O=C(O)c1cc([N+](=O)[O-])ccc1-c1ccc([N+](=O)[O-])cc1C(=O)O	0
CCOc1cc(CNC2CCCC2)ccc1OCc1ccccc1Cl	0
Cc1ccc(C(C)NC(=O)C2CCCC2)cc1C (stereo not given)	-1
O=C(Nc1ccccc1)c1cc2n(n1)C(C(F)(F)F)CC(C1CC1)N2 (stereo not given)	14*	TTR inh HuH7=-15;TTR act confirm=1
COc1cc2c(cc1OC)C(C(=O)NC(C)c1ccccc1)CC(=O)N2 (stereo not given)	-1
O=C(C[C@H]1CC[C@@H]2[C@H](COC[C@@H](O)CN2Cc2cccc(F)c2)O1)NCC1CCCCC1	1
O=C1C2C3C=CC(C3)C2C(=O)N1c1nccs1 (stereo not given)	15*	TTR inh HuH7=-6;TTR act confirm=0
O=C(OCC#CCSc1nnc(-c2ccccc2F)o1)c1ccc(F)cc1	-1
CCOC(=O)CN1NC2(CCCCCC2)NC1=S	0
CCOc1ccc(NC(=O)CN(C)C(=O)c2ccncc2)cc1OCC	-1
Cc1ccc(CCNC(=O)C2CCC(CNc3c(N4CCC(C)CC4)c(=O)c3=O)CC2)cc1 (stereo not given)	23*	TTR inh HuH7=3;TTR act confirm=0
C[C@H](CO)N1C[C@H](C)[C@H](CN(C)C(=O)CC2CC2)Oc2cc(Br)ccc2S1(=O)=O	0
SMILES	TTR transcr act	others
CC1CC(=O)Nc2ccccc2N1C(=O)CSc1nnnn1C (stereo not given)	14*	TTR inh HuH7=-6;TTR act confirm=0
CCC(=O)N1CCc2cc(S(=O)(=O)CCC(=O)N3CCN(c4ccc(F)cc4)CC3)ccc21	-2
O=C(NCCc1nc2ccccc2n1CCOc1ccc2cccnc2c1)C1CCCCC1	0
O=C(Nc1cc(S(=O)(=O)N2CCOCC2)ccc1N1CCCC1)c1cc2c(s1)CCCC2	0
COc1ccc(OC)c(/C=C2\SC(=S)N(C(C(=O)O)c3ccccc3)C2=O)c1 (stereo not given)	16*	TTR inh HuH7=11;TTR act confirm=-1
CCn1c(SCC(=O)Nc2cccc(OC)c2)nnc1-c1ccc(Cl)cc1	1
CN(CCOC(=O)c1cc2ccccc2o1)C1CN(Cc2cn(Cc3ccccc3Cl)nn2)S(=O)(=O)C1 (stereo not given)	0
CC(=O)c1c(C(C)=O)c(C)n(-c2cccc3cccnc23)c1C	-2
COc1ccc(CN(C)C[C@H]2Oc3c(NC(=O)Nc4ccccc4)cccc3C(=O)N([C@H](C)CO)C[C@@H]2C)cc1	-3
Cn1c(=O)c2c(nc(CN3CCc4ccccc4C3)n2Cc2ccccc2)n(C)c1=O	-3
CC(O)CCC(=O)NNC1CC(=O)N(c2ccccc2)C1=O (stereo not given)	3
O=C(c1cccc(F)c1)n1ccc2ccc(-c3ccc4ccn(Cc5ccccc5)c4c3)cc21	1
CC(=O)Nc1cc(F)c2c(c1F)Cc1cc(F)ccc1-2	1
C[C@H]1[C@@H](c2ccccc2)OC(O)([C@H](Cc2ccccc2)NC(=O)OC(C)(C)C)CN1C (stereo not given in full)	1
COc1ccc(Cc2c(-c3cccc(Cl)c3)nc3ccc(C)cn23)c(C)c1	2
CCOC(=O)C1CCN(C(=O)CN(c2ccc3c(c2)OCO3)S(C)(=O)=O)CC1	18*	TTR inh HuH7=-10;TTR act confirm=2
Cc1cc(N2CCC(C)CC2)nc2ccccc12	-1
Cn1c(=O)[nH]c(=O)c2c1nc(N/N=C/C(Br)=C/c1ccccc1)n2CCO	0
COc1ccc2oc(=O)c(C(=O)Nc3ccccc3O)cc2c1	-3
COc1ccc(NC(=O)CCNC(=O)c2ccccc2)cc1S(N)(=O)=O	31*	TTR inh HuH7=-12;TTR act confirm=0
CC(=O)N1c2ccc(S(=O)(=O)NCC3CCC(C(=O)NCc4ccccc4)CC3)cc2CC1C (stereo not given)	-2
CCc1nn(CCCC(=O)N2CCN(c3cccc(C)c3C)CC2)c(=O)c2cc3occc3n12	-2
Cc1ccc(-n2nc3c(c2NC(=O)CC(C)C)CS(=O)C3)cc1 (stereo not given)	-1
O=C(CN1C2=NCCCN2c2ccccc21)c1cccs1	1
CCOC(=O)c1ccc(NC(=O)c2nc[nH]c2C(=O)NC[C@@H](C)O)cc1	0
SMILES	TTR transcr act	others
Cc1ccccc1CSc1nnc(C)c(=O)[nH]1	0
Cc1ccc2nc(C)c(C(=O)NN=C3CCCCCC3)n2c1	-2
CCOc1ccccc1/C=C/c1cc(C(=O)O)c2ccccc2n1	35*	TTR inh HuH7=-20;TTR act confirm=1
Nc1[nH]c(C(=O)c2ccccc2)c(-c2ccc(Cl)cc2Cl)c1C(=O)NCCC1=CCCCC1	5
COC(=O)[C@]12CCCCC=C1N(Cc1ccc(OC)cc1)C(=O)[C@@H]2CC(=O)NCCC(C)C	-1
COc1ccc(OCC(=O)NNC(=O)C(=O)Nc2cc(OC)ccc2OC)cc1	2
COc1cccc(NC(=O)CN(C)C(=O)c2cc(S(=O)(=O)Nc3ccccc3OC)ccc2C)c1	4
C/C=C\C(=O)Nc1cccc(C2=NOC3(C2)C[C@@H](C(N)=O)N(C(=O)C2(C)CC2)C3)c1 (stereo not given in full)	2
COc1ccc2c(c1)N[C@@](CCN1C(=O)c3ccccc3C1=O)(c1[nH]c3ccccc3c1CCN1C(=O)c3ccccc3C1=O)C2=O	-1
COc1cc(/C=C(\C#N)C(=O)NC(C)C)cc(Cl)c1O	0
CCCCOCCCNC(=O)C[C@H]1C(=O)N(Cc2ccc(OC)cc2)C2=CCCCC[C@@]21C(=O)OC	0
Fc1ccccc1CSc1nnc(-c2cccs2)o1	-1
CN(C)S(=O)(=O)c1ccc2nc(COCc3nc4ccc(S(=O)(=O)N(C)C)cc4[nH]3)[nH]c2c1	0
Cc1cccc(-n2c(SCC(=O)N3CCN(c4ccccn4)CC3)nnc2N2CCOCC2)c1	0
CCOCCCNC(=O)c1ccc(C2SCC(=O)N2Cc2ccccc2)cc1 (stereo not given)	-1
CC1CN(CCc2ccccc2)c2nc3c(c(=O)n(C)c(=O)n3C)n2C1 (stereo not given)	-1
CCCCNC(=O)C[C@@H]1C[C@]2(C(=O)OCC)CCC3=C2N(CCC3)C1=O	0
COc1ccc(C(=O)Nc2ccc(C)cn2)c(OC)c1	-3
CCC(C)N(C(=O)COc1ccc(NC(C)=O)cc1)C1CCS(=O)(=O)C1 (stereo not given)	2
CC(C)c1cc(-c2n[nH]c(=S)n2Cc2ccccc2)cs1	11*	TTR inh HuH7=-2;TTR act confirm=-1
CCOC(=O)NC(CC(=O)O)c1ccc(OC)c(OC)c1 (stereo not given)	9.7*	TTR inh HuH7=6;TTR act confirm=-1
CCOC(=O)C1=C(c2ccccc2)OC(N)=C(C#N)C1c1ccco1 (stereo not given)	13*	TTR inh HuH7=-4;TTR act confirm=0
CO[C@H]1CN(C)C(=O)c2cc(NC(=O)C3CCCC3)ccc2OC[C@@H](C)NC[C@H]1C	0
